Results on 23 compounds are retold here after PubChem BioAssay (NCATS).

The structures appear in SMILES notation. Results filed as inconclusive are left out. Activity calls are given as the source filed them. The call rests on the fitted dose curve; in most records, active means well fitted inhibition curve with a large enough effect; inconclusive means small, poorly fitted or top-dose-only effect; inactive means flat fitted curve, though single readings scatter.
On the % scale 0 is the no-effect control and ±100 the full control effect.

The nature of this assay: qHTS to identify inhibitors of the type 1 interferon - major histocompatibility complex class I in skeletal muscle: primary screen against the NCATS Pharmaceutical Collection (AID 1347407).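 Further: luminescence of HiBiT knocked into endogenous HLA-B as interferon-induced MHC class I level.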 Conditions: human skeletal muscle cells, IFN-b-induced MHC-I HiBiT luminescence, 24 h; series mostly up to 45.9 µM; activity change, negative = inhibition: at the top concentration. An outline of the steps:
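Cells were seeded with 4 ng/ml IFN-beta, incubated 1 h, then dosed with compounds over eight 1:5 steps up to 46 uM final. After 24 h at 37 C, HiBiT lytic reagent was added and luminescence read after 10 min lysis in the dark.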
Background: Quantitative high-throughput screening tests each substance at several concentrations.
For the compound `c1ccc2c(c1)Nc1ccccc1S2`, the Potency entry is “inactive”.
Take `C=C1C[C@@H]2[C@H](CC[C@]3(C)C(=O)CC[C@@H]23)[C@@]2(C)C=CC(=O)C=C12`: the “activity change, negative = inhibition” value was -14% (inactive).
For `CCOP(=S)(OCC)Oc1cc(C)nc(C(C)C)n1`, the “activity change, negative = inhibition” value was -0.217% (inactive).
Same read-out and setting: the same measure for `Cc1ccc2c(c1)C1CN(C)CCC1N2` (stereo not drawn): -3.06% [at 19 µM] (inactive); for `CCC(COC(=O)c1cc(OC)c(OC)c(OC)c1)(c1ccccc1)N(C)C` (stereo not drawn): 1.42% (inactive).
On the same count and under the same terms, the result for `CC(C)(C)CC(C)(C)c1ccc(O)cc1` reads 14.2% (inactive); that for `C#CCN(C)[C@H](C)Cc1ccccc1`, -4.26% (inactive).
Still for that read-out and setting: the same measure for `CC[N+](CC)(CC)CC`: 7.71% (inactive); for `CC(=O)Nc1cc([As](=O)(O)O)ccc1O`: 12.2% (inactive).
As for `CCCC1CCCCN1` (stereo not drawn), the “activity change, negative = inhibition” value is -10.2% (inactive).
On the same count and under the same terms, the result for `CCN(CC)CCOC(=O)C(O)(c1ccccc1)c1ccccc1` reads 3.6% (inactive); that for `Oc1cc(Cl)ccc1Oc1ccc(Cl)cc1Cl`, -13.3% (inactive); that for `Oc1ccccc1-c1ccccc1`, -2.19% (inactive).
For the compound `O=c1oc2ccccc2c(O)c1C(CC(O)c1ccc(-c2ccc(Br)cc2)cc1)c1ccccc1` (stereo not drawn), the “activity change, negative = inhibition” value is -22.1% (inactive).
For the compound `CCCC(C)(COC(N)=O)COC(=O)NC(C)C` (stereo not drawn), the “activity change, negative = inhibition” value was 16.7% (inactive).
Still for that read-out and setting: the result for `CC(C)NCC(O)c1ccccc1Cl` (stereo not drawn) reads -23.7% (inactive).
For `Oc1cccc2cccnc12`, the Potency entry was “inactive”.
`Cn1cc(C2=C(c3cn(C4CCN(Cc5ccccn5)CC4)c4ccccc34)C(=O)NC2=O)c2ccccc21`: the “activity change, negative = inhibition” value was -11.4% (inactive).
Take `CC(C)(N)Cc1ccc(Cl)cc1`: the “activity change, negative = inhibition” value is -4.73% (inactive).
Still for that read-out and setting: the result for `CCN(C(C)=O)c1cccc(-c2ccnc3c(C#N)cnn23)c1` reads 1.75% (inactive); that for `C=CCN1CC[C@]23c4c5ccc(O)c4O[C@H]2C(=O)CC[C@@]3(O)[C@H]1C5`, -2.12% (inactive); that for `OCCOc1ccccc1`, -2.93% (inactive).
The same measure, in the same setting: the result for `CC(C)=CC1C(C(=O)OCc2cccc(Oc3ccccc3)c2)C1(C)C` (stereo not drawn) reads -1.49% (inactive).
